# High-throughput results deposited in PubChem by National Center for Advancing Translational Sciences (NCATS).
# The list is not random: actives were taken first. Their share in the collection is about 3.7%.
# A549 tox – counter-screen for Nrf2 inhibitors: cytotoxicity in A549 cells | A549 ARE-Fluc cells, CellTiter-Fluor viability, 18-24 h | Potency, µM (top dose mostly 46 µM), inactives show top-dose activity change, negative = cytotoxicity, most hits filed as inhibitors | 0.16% of 390,000 active; further: on the % scale 0 is the no-effect control and ±100 the full control effect
#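 A549 ARE_Fluc cells in 5% FBS OPTI-MEM were exposed to compounds in concentration-response for 18-24 h at 37 deg C. Viability was read by CellTiter-Fluor fluorescence (Ex 405/Em 525) after 30 min, before the luciferase read.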
# Nrf2 block – blocks Nrf2 signaling; Potency, µM (series often up to 46 µM), for inactives: at the top dose activity change, negative = inhibition, hits mostly inhibitors; 2.1% of 360,000 active; AID 504444; A549 ARE-Fluc reporter, luciferase luminescence, 18-24 h; further: on the % scale 0 is the no-effect control and ±100 the full control effect; nearly all actives have a fitted effect of over 60% in size
#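 Concentration-response testing used A549 ARE_Fluc cells at 5000 cells/well. Following an 18-24 h compound incubation, viability was read by fluorescence (Ex 405/Em 525) and luciferase output by luminescence.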
# Nrf2 ARE act – activates Nrf2 signaling; AREc32 ARE-luciferase reporter (MCF7-derived line), luminescence, 24 h; Potency, µM (highest dose often 46.1 µM), for inactives: at the highest dose activation, usual class: activators; 0.31% of 410,000 active; AID 624171; further: % of control where 0% means no effect; nearly all actives have a fitted effect of over 65% in size
#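 Quantitative high-throughput format: AREc32 reporter cells, 1000 per well, received compound by pin transfer and were incubated 24 hr at 37 deg C, 5% CO2, before Steady-Glo luminescence detection.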
# ELG1 repair inh – blocks ELG1-dependent DNA repair in HEK293T cells; HEK293T ELG1-luciferase reporter, luminescence, 16 h; DNA damage induced by 5-fluorouridine; Potency, µM (doses to about 46.1 µM), without a hit: top-dose activity change, negative = inhibition, hits mostly inhibitors; 2.3% of 330,000 active; AID 504467; further: on the % scale 0 is the no-effect control and ±100 the full control effect; nearly all actives have a fitted effect of over 55% in size
#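 Quantitative HTS, concentration-response format. 2,000 cells/well co-treated with 5-fluorouridine and compound, 16 hr in 5% CO2 at 37 °C; ONE-Glo luminescence read after 30 min.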
# An asterisk follows results filed as active; ? = inconclusive; . = not tested or not shown; [ ] = another dose, or the depositor's remark. The call rests on the fitted dose curve; in most records, active means well fitted curve in the direction sought with a large enough effect; inconclusive means small, poorly fitted or top-dose-only effect, or another doubt; inactive means no such curve, though single readings can be large; an effect the other way counts as inactive or inconclusive. Potency means the concentration at half of the fitted maximal effect.
SMILES,A549 tox,Nrf2 block,Nrf2 ARE act,ELG1 repair inh
Cc1cccc(-n2c(=O)c3c(c4cc(C)ccc4n3C)n(CC(=O)NCC3CCCO3)c2=O)c1 (configuration not stated),-13.9%,32.9%,0.2%,.
CCC(/C=C1\Oc2ccc(OC)cc2N1C)=C\c1sc2ccccc2[n+]1CCCS(=O)(=O)[O-],-12.5%,-7.0%,0.1%,.
CCN1C(=O)[C@@H]2[C@@H](c3ccc(SC4CCCCC4)c(OC)c3)N3CCC[C@@]3(C(=O)OC)[C@@H]2C1=O,0.4%,5.6%,0.5%,-9.8%
O=C(CSc1n[nH]c(=O)n1C1CC1)Nc1ccccc1,2.1%,-3.2%,-0.6%,19.3%
COc1ccc(-c2csc3ncnc(N4CCN(c5ccccc5[N+](=O)[O-])CC4)c23)cc1,3.9%,?,-0.6%,5.17µM*
COc1ccc(C2c3c(nc(C)[nH]c3=O)Oc3ccc4ccccc4c32)cc1OC (configuration not stated),13.8%,-7.0%,.,.
CCOc1c(Br)cc(C2CC(=O)Nc3cc4c(cc32)OCO4)cc1OC (configuration not stated),0.7%,20.6µM*,-0.2%,.
Cc1ccc(C)c2[nH]c(=O)c(CN(Cc3ccco3)C(=S)NCC3CCCO3)cc12 (configuration not stated),-10.4%,-3.5%,2.3%,23.1µM*
O=C1c2ccccc2-c2onc3ccc(Oc4ccccc4)c1c23,?,?,7.08µM*,?
CCCCn1c(SCc2ccc(C(=O)OC)o2)nc2cc(S(N)(=O)=O)ccc21,-8.6%,16.4µM*,3.2%,10.3µM*
CCN(c1ccccc1)S(=O)(=O)c1ccc(C(=O)Nc2nnc(COC)o2)cc1,-15.9%,23.1µM*,-1.3%,?
Cc1ccc(NC(=O)CSc2nnc(Cc3csc(C)n3)o2)cc1,11.5%,2.3%,1.0%,?
COc1ccc(CNc2ncnc3c2[nH]c2cc(OC)c(OC)cc23)cc1,0.6%,-16.3%,5.7%,?
Cc1nnc(CN(C)C(=O)c2cc(COc3ccc(F)cc3Cl)on2)o1,4.3%,?,2.9%,?
CCN(CC)C(=O)COc1ccc(/C=N/NC(=O)c2cc(-c3ccccc3OC)nc3ccccc23)cc1OC,2.4%,0.6%,2.2%,.
Cc1ccc(S(=O)(=O)Cc2ccc(C(=O)N3CCN(Cc4ccccc4)CC3)o2)cc1,.,.,.,18.4µM*
O=C(C[C@@H]1C/C=C\CC[C@@H](Cc2ccc(F)cc2)C(=O)OC[C@@H]2CCCN2C1=O)N[C@H](CO)Cc1ccccc1,-18.5%,?,8.0%,?
Cc1cccc(NC(=O)COc2ccc(-c3nn(C)c(=O)c4ccccc34)cc2)c1,?,23.1µM*,-2.7%,14.6µM*
Cc1cccc(Cn2c(NCC(C)O)nc3c2c(=O)n(C)c(=O)n3C)c1 (configuration not stated),-19.1%,.,0.2%,14.6µM*
CC1Cc2ccccc2N1CC(=O)Nc1ccc(S(=O)(=O)N(C)C)cc1 (configuration not stated),?,7.8%,-0.2%,?
O=C(Nc1sc2c(c1C(=O)O)CCCCC2)c1ccccc1,-11.3%,?,3.9%,?
Cc1ccc(C)c(N2CCN(C(=O)c3ccc(Cn4c(=O)[nH]c5ccccc5c4=O)cc3)CC2)c1,-22.1%,7.31µM*,-0.5%,?
COc1ccc(CCNC(=S)NC(=O)c2ccccc2)cc1C,6.0%,?,2.3%,13µM*
CNc1snc(C)c1C(=O)OCC(=O)Nc1ccc(C)cc1F,-6.1%,?,4.5%,13µM*
CCOc1ccc(N(CC(=O)Nc2cccc(Cl)c2)S(=O)(=O)c2c(C)noc2C)cc1,?,23.1µM*,0.2%,?
SMILES,A549 tox,Nrf2 block,Nrf2 ARE act,ELG1 repair inh
COCCCNC(=O)NC(CCC(C)C)c1c(-n2cccc2)sc2c1CCN(C)C2 (configuration not stated),-19.2%,28.9%,0.8%,.
c1ccc(-c2cc(-c3nc4ccccc4[nH]3)c3ccccc3n2)cc1,-27.3%,?,1.5%,20.6µM*
Cc1ccc(NC(=O)CSc2nc(-c3cccs3)cc(C(F)(F)F)n2)cc1C,-1.5%,8.6%,0.5%,.
COc1cc(NC(=O)c2sc(C)nc2C)c(OC)cc1NC(=O)c1ccccc1,1.1%,5.0%,-0.5%,14.6µM*
CC(=O)N1CCc2c(sc(NC(=O)c3ccc([N+](=O)[O-])o3)c2C#N)C1,20.6µM*,25.9µM*,?,?
CC(C)n1c(=O)c2ccccc2n1Cc1cn(Cc2cccnc2)nn1,.,.,-0.3%,.
O=C(Nc1cc(Cl)ccc1-n1cncn1)c1ccc([N+](=O)[O-])o1,-5.3%,9.9%,12.6µM*,21.9%
Cc1nc2cc(-c3ccccc3)nn2c(C)c1CCC(=O)N1CCN(c2ccc(F)cc2)CC1,-4.8%,5.17µM*,-2.2%,.
COc1cccc(-c2nc3nc(C)cc(C)n3c2NC2CCCC2)c1,.,.,1.1%,.
COc1cccc(-c2nc(NC(C)C)c3ccccc3n2)c1O,.,?,0.3%,5.17µM*
CCC(C(=O)Nc1ccccc1C(=O)OC)n1c(C)c2cnn(-c3ccccc3)c(=O)c2c1C (configuration not stated),-0.8%,?,0.9%,.
O=C(NCc1ccco1)C(c1cccs1)N(C(=O)C1COc2ccccc2O1)c1cccc(O)c1 (configuration not stated),-9.6%,-9.7%,3.5%,13µM*
CCOC(=O)c1cc(-c2ccc(Cl)cc2)nc2c1c(C)nn2CCC#N,-4.9%,?,2.3%,?
CCc1ccccc1NC(=O)CN(C)S(=O)(=O)c1ccc(-c2ccc(=O)[nH]n2)s1,4.6%,-5.4%,0.6%,?
COc1ccc(C2CC(c3cccc(F)c3)=NN2c2ccc(S(N)(=O)=O)cc2)cc1 (configuration not stated),-3.1%,?,-0.1%,-0.3%
Cc1csc2ncnc(NNC(=O)c3ccc(Cl)cc3)c12,-17.3%,20.6µM*,-0.1%,-8.7%
COc1ccc(Cl)cc1NC(=O)c1ccc(CN2C(=O)CCn3nc(C)cc32)cc1,7.8%,-38.8%,5.2%,.
COc1cnc(-c2ccccn2)nc1NC(C)C,?,14.6µM*,3.3%,-6.1%
COc1ccc(C2CC(c3cccc(C(F)(F)F)c3)=NN2c2ccc(S(N)(=O)=O)cc2)cc1 (configuration not stated),-12.9%,23.1µM*,-2.3%,-3.3%
CCOC(=O)c1ccccc1NC(=O)C1CCN(c2ncnc3sc(C)c(C)c23)CC1,-3.1%,-3.9%,-0.6%,?
COc1ccc(CSCC(=O)N/N=C/c2ccc(OCC(=O)NCc3ccco3)cc2)cc1,-12.7%,?,4.1%,?
Cc1cc(C(C)(C)C)cc(C)c1S(=O)(=O)N1CCN(C(=O)c2cc([N+](=O)[O-])c[nH]c2=O)CC1,-10.1%,-15.4%,0.4%,-9.6%
CCOc1ccccc1NC(=O)Cn1c(=O)n(-c2ccc(C)c(C)c2)c(=O)c2c(C)c(C(=O)N(C)C)sc21,-4.8%,.,0.8%,.
Cc1ccccc1CN1CCCN(CC(=O)Nc2c(C)cccc2C)S1(=O)=O,14.7%,.,4.8%,.
